In all, about 16,000 compounds went through this assay and about 5,800 (36%) were called active. Roughly 23% stayed inconclusive and do not appear here. The list shows a part of the results. A number with no mark means an inactive call. The call rests on the fitted dose curve; in most records, active means well fitted curve in the direction sought with a large enough effect; inconclusive means small, poorly fitted or top-dose-only effect, or effect the other way; inactive means no such curve, though single readings can be large or run the other way.
These molecules were tested against Cytochrome P450 2C19 (Homo sapiens) (UniProt P33261) (assay: Cytochrome panel assay with activity outcomes). Details: recombinant CYP, pro-luciferin dealkylation, luminescence, p450-cyp2c19; series mostly up to 57.1 µM; activity, negative = inhibition: at the top concentration.
On the % scale 0 is the no-effect control and ±100 the full control effect.

Sequence of Cytochrome P450 2C19 (Homo sapiens) (P33261 whole entry, looked up): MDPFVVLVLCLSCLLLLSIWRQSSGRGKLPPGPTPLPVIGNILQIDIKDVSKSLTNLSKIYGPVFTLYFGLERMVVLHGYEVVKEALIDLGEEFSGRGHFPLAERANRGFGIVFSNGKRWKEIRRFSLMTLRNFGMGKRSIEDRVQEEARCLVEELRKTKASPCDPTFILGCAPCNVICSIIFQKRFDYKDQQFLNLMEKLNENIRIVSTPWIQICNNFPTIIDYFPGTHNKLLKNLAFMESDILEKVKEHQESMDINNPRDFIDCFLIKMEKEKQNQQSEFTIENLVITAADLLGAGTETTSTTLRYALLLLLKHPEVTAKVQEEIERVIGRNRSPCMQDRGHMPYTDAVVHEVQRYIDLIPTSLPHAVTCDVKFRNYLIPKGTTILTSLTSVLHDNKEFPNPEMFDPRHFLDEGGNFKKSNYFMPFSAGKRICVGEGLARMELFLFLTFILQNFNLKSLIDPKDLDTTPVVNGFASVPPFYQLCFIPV

SMILES | activity, negative = inhibition | AC50
CNc1oc(-c2cccs2)nc1C#N | -24% | 
Cc1ccnc(N)c1 | -27.7% | 
CCc1cc(C(c2ccccc2OC)N2CCOCC2)c(NC(=O)c2ccccc2)s1 (stereo not drawn) |  | 11.2 µM (active)
Cc1[nH]n(-c2ccccc2)c(=O)c1CCOC(=O)c1cccc(C(F)(F)F)c1 |  | 3.55 µM (active)
CCCC[C@@H]1C[C@H]1C(NC(=O)c1ccccc1)c1ccc(-c2ccccc2)cc1 (stereo partly drawn) | 9.73% | 
CCC(NC(=O)c1ccccc1NC(=O)c1ccco1)C(=O)NC1CCCCC1 (stereo not drawn) |  | 15.8 µM (active)
CC(=O)N1CCC2(CC1)CN(C(c1ccccc1)c1ccccc1)C2 | 16.5% | 
CC(C)(CC(=O)Nc1ccccc1)C(=O)O | 43% [at 11.4 µM] | 
Cc1cc(N)n(-c2ccc3ccccc3c2)n1 |  | 25.1 µM (active)
C[C@H](C[C@H](N)C(=O)O)C(=O)O | -19.8% | 
COc1ccc(-c2noc(N(C)CC(=O)Nc3cccc(C(F)(F)F)c3)n2)cc1 |  | 4.47 µM (active)
Cc1ccc(/C=C/C(=O)NC(=S)Nc2ccccc2C(=O)NC2CCCCC2)cc1 |  | 14.1 µM (active)
Cn1c(SCC(=O)c2ccc3c(c2)Cc2ccccc2-3)nnc1-c1ccccc1 |  | 28.2 µM (active)
C[C@H](O)[C@H](O)[C@@H]1CNc2nc(N)[nH]c(=O)c2N1 | 26.5% | 
Cc1ccccc1-c1cc(-c2ccccc2O)on1 |  | 4.47 µM (active)
Oc1oc(-c2ccccc2)nc1C=Nc1ccccc1 |  | 3.98 µM (active)
Cc1ccc(S(=O)(=O)N[C@H]2COC(=O)[C@@H](C)COC(=O)[C@H](C)NC(=O)C/C=C\[C@H]2C)cc1 | 9.82% [at 11.4 µM] | 
C/C(=N\NC(=S)Nc1ccc(F)cc1)C1CC1 |  | 0.562 µM (active)
COc1ccc(NC(=O)N2CCC3(CC2)CCN(C(=O)c2csnn2)CC3)cc1 | 6.58% | 
O=C(CSc1nncn1-c1ccccc1)Nc1ccc(N2CCOCC2)cc1 |  | inactive
c1ccc(C(c2ccccc2)N2CC[C@@]3(CCCNC3)C2)cc1 | -21% | 

SMILES | activity, negative = inhibition | AC50
Cc1cccc(NC(=S)N2CCC(N(C)CC3CCCO3)CC2)c1C (stereo not drawn) | -10.8% | 
COCCN1CN=C(Nc2nc3ccccc3s2)NC1 |  | 14.1 µM (active)
Cc1ccccc1-c1cncnc1N(C)Cc1ccco1 |  | 5.01 µM (active)
N=C(C[C@@H](O)COc1ccccc1-c1ccccc1)N1CCCCC1 |  | 31.6 µM (active)
Cc1ccnc2nc(C(=O)OCC(=O)Nc3ccc4c(c3)OC(F)(F)O4)nn12 | -13.2% | 
CC1(CC(=O)O)O[C@H]2CCCCC[C@H]2O1 (stereo partly drawn) (tested in a mixture with another compound) | 1.88% [at 11.4 µM] | 
CC1CCCC(C)N1C(=O)c1ccccc1Nc1ccc(SC(F)F)cc1 (stereo not drawn) |  | 1.12 µM (active)
CCOCCCNC(=O)C1CCN(S(=O)(=O)N2CC(C)CC(C)C2)CC1 (stereo not drawn) | -22.9% | 
O=C1[C@H]2[C@H]3[C@H](O)[C@H](O)C/C(=N/OC[C@@H](O)COCc4ccco4)[C@H]3CC[C@@H]2C(=O)N1C1CCCCC1 | -5.34% [at 11.4 µM] | 
CC1CCN(c2ccc(S(=O)(=O)Nc3cc(C(=O)O)cc(C(=O)O)c3)cc2[N+](=O)[O-])CC1 |  | 3.16 µM (active)
CCCC1(C(=O)OC)C=C2C(=C(C)C(=O)C2C)CN1 (stereo not drawn) | -44.1% | 
CNc1nc(C)cc(C)c1S(=O)(=O)c1ccc(C)cc1 |  | 0.631 µM (active)
CCNc1ncc2nc(-c3ccc(F)cc3)c(=O)n(C[C@H]3CCCO3)c2n1 | -11.2% | 
CN=C1N[C@H](c2ccccc2)N(c2ccccc2)S1 |  | inactive
CCN(CCCc1ccccc1)CCCc1ccccc1 | -5.51% [at 25.6 µM] | 
COc1ccc(Cc2nnc(NC(=O)c3cccc([N+](=O)[O-])c3C)s2)cc1 | 10.2% | 
C=C1C(=O)C=C2CN(C(=O)c3ccccc3)[C@@](Cc3ccc(OC)cc3)(C(=O)OC)[C@@H]12 |  | 20 µM (active)
CCNc1ncc2nc(-c3cn(C)c4ccccc34)c(=O)n(CCC#N)c2n1 |  | inactive
Oc1ccc([C@@H]2CNCc3sccc32)cc1O | 10.2% | 
O=C(O)c1ccc(CSc2nc3ccccc3o2)cc1 |  | 35.5 µM (active)
O=C(c1ccc(C(F)(F)F)cc1)c1c[nH]c(C(=O)NCCCn2ccnc2)c1 |  | 0.631 µM (active)

SMILES | activity, negative = inhibition | AC50
COC(=O)[C@@]1(Cc2ccc(F)cc2)[C@H]2c3cc(C(=O)N4CCCC4)n(CCc4ccc(O)c(O)c4)c3C[C@H]2CN1C(=O)c1ccccc1 |  | 15.8 µM (active)
O=C1CCCC=C1[C@@H](O)CCOC(c1ccccc1)(c1ccccc1)c1ccccc1 |  | 0.251 µM (active)
Fc1ccc(Cn2c(SCc3ccc(F)c(F)c3)nnc2C(F)(F)F)cc1 |  | 2.24 µM (active)
COc1ccc(COC(=O)N/N=C2/C[C@@H](O)[C@@H](O)[C@@H]3[C@@H]4C(=O)N(C(C)(C)C)C(=O)[C@H]4CC[C@@H]23)cc1 | 1.08% [at 11.4 µM] | 
COc1ccccc1NC(=O)c1cnc2n(c1=O)CCS2 | -4.96% | 
COc1ccccc1C(c1nnnn1C(C)(C)C)N1CCN(Cc2ccncc2)CC1 (stereo not drawn) |  | 2.24 µM (active)
NC(=O)c1ccc([N+](=O)[O-])cc1SCc1ccccc1 |  | 10 µM (active)
Cc1ccc(C(=O)C2=C(O)C(=O)N(CCCn3ccnc3)C2c2ccc(OC(C)C)cc2)o1 (stereo not drawn) |  | 14.1 µM (active)
CC1=CC(=O)C=CC1(C)C(Cl)(Cl)Cl (stereo not drawn) |  | 25.1 µM (active)
O=c1[nH][nH]c(C(F)(F)F)c1C=Nc1ccccc1 | -9.86% | 
CC(=O)Nc1ccc(NCN2C(=O)C3C4CCC(C4)C3C2=O)cc1 (stereo not drawn) | -17.9% | 
COc1ccccc1/C=N/NC(=Nc1ccc(C)cc1)c1nc2ccccc2s1 | -4.38% | 
CCNc1ncc2ncc(=O)n(C3CC3)c2n1 | -16.6% | 
O=S(Cc1ccccc1)CC(O)(c1ccccc1)c1ccccc1 (stereo not drawn) |  | 5.01 µM (active)
CN(C)[C@H]1C(=O)C(C(=O)NCN2CCCC2)=C(O)[C@]2(O)C(=O)C3=C(O)c4c(O)cccc4[C@](C)(O)[C@H]3C[C@H]12 | -26.1% [at 11.4 µM] | 
CCCC(=O)Nc1nc(-c2ccc3c(c2)CCN3S(C)(=O)=O)cs1 | -24.4% | 
COC(=O)[C@H](C)[C@H]1C[C@]1(C)[C@H](NC(=O)OCc1ccccc1)c1ccccc1 |  | 0.251 µM (active)
C/C(=N\NC(=O)c1cccc(Cl)c1)c1cccc(NC(=O)C(C)C)c1 | 13.8% | 
COCCCNC(=O)c1c(N)n(/N=C/c2ccccn2)c2nc3ccccc3nc12 |  | 10 µM (active)
CC(C)C(=O)NC(=S)Nc1ccccc1C(=O)Nc1ccccc1 |  | 15.8 µM (active)
O=C(c1cnccn1)N1CCC2(CC1)CN(Cc1nccs1)C2 | 30.2% | 

— PubChem BioAssay AID1851 (National Center for Advancing Translational Sciences (NCATS), 2009)
